Drawing on PubChem BioAssay (NCATS), this text covers outcome and Potency for 18 molecules.

Experiment [1] has as its target Alpha-galactosidase A (Homo sapiens) (UniProt P06280). As to the kind of experiment: Counterscreen for Glucocerebrosidase Inhibitors: qHTS Assay for Human alpha-Galactosidase at pH 4.5 (AID 992). The procedure, abridged:
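Enzyme at 2 nM final was combined with compound (0.7 nM to 77 uM) and 80 uM 4-methylumbelliferyl alpha-D-galactopyranoside in 50 mM citric acid, 0.005% Tween-20, pH 4.5. After 20 min at room temperature, fluorescence was read (Ex 365/Em 440 nm); AC50 came from Hill fits.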

Experiment [2] is described as follows: Cell Viability - LYMP2-013 (AID 970). Further: nearly all actives have a fitted effect of over 55% in size. Further: potency means the concentration at half of the fitted maximal effect. The procedure, abridged: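 Human lymphoblastoid LYMP2-013 cells, 2500/well, treated 24 h at 37 C in complete medium; viability as intracellular ATP by CellTiter-Glo luminescence after 30 min. AC50 from Hill fits of qHTS concentration-response.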
Experiment [3] can be described thus: Cell Viability - LYMP2-015 (AID 971). Further: nearly all actives have a fitted effect of over 55% in size. Further: potency means the concentration at half of the fitted maximal effect. The procedure, abridged: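 LYMP2-015 human lymphoblastoid cells (2500/well) in complete medium, compound-treated 24 h at 37 C; viability read as cellular ATP by CellTiter-Glo luminescence after 30 min at room temperature. AC50 from Hill-equation fits of qHTS concentration-response data.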
Experiment [4] can be described thus: Cell Viability - LYMP2-017 (AID 972). Further: nearly all actives have a fitted effect of over 55% in size. Further: potency means the concentration at half of the fitted maximal effect. In a few lines: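 LYMP2-017 human lymphoblastoid cells (2500/well) settled 5 hr at 37 C, then exposed to compound 24 hr at 37 C in complete medium. Viability taken as intracellular ATP by CellTiter-Glo luminescence after 30 min at RT; AC50 from Hill fits.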
Experiment [5] in a line: Cell Viability - LYMP2-019 (AID 973). Further: nearly all actives have a fitted effect of over 55% in size. Further: potency means the concentration at half of the fitted maximal effect. In a few lines:
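Human lymphoblastoid LYMP2-019 cells (2500/well) preincubated 5 h at 37 C, then treated 24 h at 37 C in complete medium. Viability by CellTiter-Glo ATP luminescence after 30 min at room temperature; AC50 from Hill fits.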

The nature of experiment [6]: Cell Viability - LYMP2-021 (AID 974). Further: potency means the concentration at half of the fitted maximal effect. The procedure, abridged:
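Human lymphoblastoid LYMP2-021 cells, 2500/well in complete medium, treated 24 hours at 37 C. Intracellular ATP by CellTiter-Glo luminescence (30 min, RT); AC50 from Hill fits of concentration-response.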

A short description of experiment [7]: Cell Viability - LYMP2-023 (AID 975). Further: nearly all actives have a fitted effect of over 55% in size. Further: potency means the concentration at half of the fitted maximal effect. In a few lines: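 LYMP2-023 human lymphoblastoid cells, 2500/well, preincubated 5 hr at 37 C, then compound-treated 24 hr at 37 C in complete medium. CellTiter-Glo luminescence (ATP) after 30 min at room temperature; AC50 from Hill-equation fits; tetraoctylammonium bromide positive control.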
Experiment [8] can be described thus: Cell Viability - LYMP2-025 (AID 976). Further: potency means the concentration at half of the fitted maximal effect. The procedure, abridged: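 Human lymphoblastoid LYMP2-025 cells, 2500/well, exposed 24 h at 37 C in complete medium in 1536-well qHTS. Viability as cellular ATP by CellTiter-Glo luminescence; AC50 from Hill fits of concentration-response data.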
Experiment [9] is described as follows: Cell Viability - LYMP2-002 (AID 977).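 Further: compound exposure lasted 24 h at 37 °C.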 Further: potency means the concentration at half of the fitted maximal effect. In a few lines:
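Cytotoxicity is scored as concentration-dependent loss of cellular ATP in a human lymphoblastoid line after 24 hr compound treatment at 37 C. AC50 is obtained by modelling concentration-response data with the Hill equation.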

A short description of experiment [10]: Cell Viability - LYMP2-006 (AID 978). Further: nearly all actives have a fitted effect of over 60% in size. Further: potency means the concentration at half of the fitted maximal effect. In a few lines:
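Human lymphoblastoid cells, 2500 per well, were preincubated 5 hr at 37 C, then exposed to compounds for 24 hr at 37 C in complete medium. Viability was read as intracellular ATP by CellTiter-Glo luminescence; AC50 from Hill-equation fits of qHTS concentration-response data.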

The nature of experiment [11]: Cell Viability - LYMP2-007 (AID 979).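 Further: cells exposed to compound for 24 h before reading; nearly all actives have a fitted effect of over 60% in size.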 Further: potency means the concentration at half of the fitted maximal effect. In a few lines:
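Human lymphoblastoid LYMP2-007 cells (2500/well) preincubated 5 h at 37 C, then treated 24 h at 37 C in complete medium. Viability by CellTiter-Glo ATP luminescence after 30 min at room temperature; AC50 from Hill fits.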

Experiment [12] in a line: Cell Viability - LYMP2-008 (AID 980). Further: nearly all actives have a fitted effect of over 60% in size. Further: potency means the concentration at half of the fitted maximal effect. In a few lines: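 LYMP2-008 lymphoblastoid cells (2500/well) plated 5 h, then treated 24 h at 37 C in complete medium. Viability read as intracellular ATP by CellTiter-Glo luminescence after 30 min at room temperature; AC50 from Hill fits.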
Experiment [13] in a line: Cell Viability - LYMP2-010 (AID 981). Further: nearly all actives have a fitted effect of over 55% in size. Further: potency means the concentration at half of the fitted maximal effect. The procedure, abridged:
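Human lymphoblastoid LYMP2-010 cells (2500/well) treated 24 h at 37 C in complete medium; viability read as intracellular ATP by CellTiter-Glo luminescence. AC50 from Hill fits of concentration-response data; tetraoctylammonium bromide positive control.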

Experiment [14] is described as follows: Cell Viability - LYMP2-012 (AID 982). Further: potency means the concentration at half of the fitted maximal effect.
A short description of experiment [15]: Cell Viability - LYMP2-014 (AID 983). Further: nearly all actives have a fitted effect of over 50% in size. Further: potency means the concentration at half of the fitted maximal effect. The procedure, abridged:
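LYMP2-014 human lymphoblastoid cells, 2500/well, treated 24 h at 37 C in complete medium; viability by CellTiter-Glo ATP luminescence after 30 min at room temperature. AC50 from Hill fits of qHTS concentration-response; tetraoctylammonium bromide positive control.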

Experiment [16] in a line: Cell Viability - LYMP2-016 (AID 984). Further: nearly all actives have a fitted effect of over 55% in size. Further: potency means the concentration at half of the fitted maximal effect. The procedure, abridged: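 Human lymphoblastoid cells (LYMP2-016), 2500/well in complete medium, preincubated 5 hr at 37 C, then compound-treated 24 hr at 37 C. Intracellular ATP read by CellTiter-Glo luminescence after 30 min at room temperature; AC50 from Hill-equation concentration-response fits.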
Experiment [17] can be described thus: Cell Viability - LYMP2-018 (AID 985).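 Further: compound exposure lasted 24 hr at 37 °C; nearly all actives have a fitted effect of over 50% in size.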 Further: potency means the concentration at half of the fitted maximal effect. In a few lines:
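Human lymphoblastoid LYMP2-018 cells, 2500/well, settled 5 hr at 37 C then exposed to compound 24 hr at 37 C; intracellular ATP measured by CellTiter-Glo luminescence. AC50 from Hill-equation concentration-response fits.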

A short description of experiment [18]: Cell Viability - LYMP2-020 (AID 986). Further: nearly all actives have a fitted effect of over 55% in size. Further: potency means the concentration at half of the fitted maximal effect. In a few lines: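 Human lymphoblastoid LYMP2-020 cells (2500/well) preincubated 5 h at 37 C, then treated 24 h at 37 C. Viability measured as intracellular ATP by CellTiter-Glo luminescence after 30 min at room temperature; AC50 from Hill fits.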
Experiment [19] is described as follows: Cell Viability - LYMP2-022 (AID 987). Further: nearly all actives have a fitted effect of over 55% in size. Further: potency means the concentration at half of the fitted maximal effect. In a few lines: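 LYMP2-022 lymphoblastoid cells (2500/well, complete medium) were treated with compounds for 24 hours at 37 C; intracellular ATP was then read by CellTiter-Glo luminescence after 30 min at room temperature. AC50 values were derived from Hill-equation fits.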
Experiment [20] is described as follows: Cell Viability - LYMP2-024 (AID 988). Further: nearly all actives have a fitted effect of over 60% in size. Further: potency means the concentration at half of the fitted maximal effect. The procedure, abridged: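 Human lymphoblastoid LYMP2-024 cells (2500/well) rested 5 hr, then treated with compound for 24 hr at 37 C in complete medium. Viability was measured as intracellular ATP by CellTiter-Glo luminescence. AC50 values came from Hill-equation fits.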

Inconclusive results are not listed. The source made the active and inactive calls. The call rests on the fitted dose curve; in most records, active means well fitted curve in the direction sought with a large enough effect; inconclusive means small, poorly fitted or top-dose-only effect, or another doubt; inactive means no such curve, though single readings can be large; an effect the other way counts as inactive or inconclusive. Peptide text beside a SMILES is read from it.

Chain of Alpha-galactosidase A (Homo sapiens) (P06280 whole entry, looked up): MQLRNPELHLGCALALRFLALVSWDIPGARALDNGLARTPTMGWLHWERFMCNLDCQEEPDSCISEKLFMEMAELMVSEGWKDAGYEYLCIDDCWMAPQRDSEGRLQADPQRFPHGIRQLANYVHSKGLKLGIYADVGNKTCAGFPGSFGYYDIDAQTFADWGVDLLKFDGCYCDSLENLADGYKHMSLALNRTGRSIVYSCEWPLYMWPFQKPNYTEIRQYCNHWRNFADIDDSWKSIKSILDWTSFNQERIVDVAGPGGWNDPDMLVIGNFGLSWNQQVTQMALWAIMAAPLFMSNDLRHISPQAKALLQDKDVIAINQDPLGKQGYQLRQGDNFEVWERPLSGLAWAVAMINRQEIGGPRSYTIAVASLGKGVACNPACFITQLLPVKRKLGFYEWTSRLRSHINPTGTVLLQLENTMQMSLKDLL

In the case of `COc1ccccc1N1CCN(CCN(C(=O)C2CCCCC2)c2ccccn2)CC1`, in [1], the molecule was called inactive.

As to `O=C1NC(=O)C(c2ccccc2[N+](=O)[O-])=C1Nc1ccc(O)c(Cl)c1`, the result in experiment [1] was inactive.

`O=c1cc(N2CCOCC2)oc2c(-c3ccccc3)cccc12`: the molecule was called inactive in experiment [1].

For the molecule `CS(=O)(=O)OCCCCOS(C)(=O)=O`, the Potency result in experiment [2], in experiment [3], in experiment [4], in experiment [5], in experiment [6] and in [7] was “inactive” each time. Also, the Potency entry in experiment [8], in [9], in experiment [10], in experiment [11], in [12] and in [13] was “inactive” in each case. Further, the Potency result in [14], in [15], in [16], in experiment [17], in experiment [18] and in experiment [19] was “inactive” throughout. Besides, the Potency entry in experiment [20] was “inactive”.

`CCN(CC)C(=S)SSC(=S)N(CC)CC`: the molecule was called inactive in experiment [1].

For the molecule `Nc1nc(OCc2ccccc2)c2[nH]cnc2n1`, the call in experiment [1] was inactive.

Take `O=Nc1c(-c2c(O)[nH]c3cc(Br)ccc23)[nH]c2ccccc12`: the molecule was called inactive in experiment [1].

With `Nc1ccc(S(N)(=O)=O)cc1`, the Potency entry in experiment [2], in experiment [3], in experiment [4], in [5], in experiment [6] and in experiment [7] was “inactive” throughout. Also, the Potency result in experiment [8], in experiment [9], in experiment [10], in experiment [11], in experiment [12] and in experiment [13] was “inactive” each time. The Potency entry in [14], in [15], in experiment [16], in [17], in experiment [18] and in [19] was “inactive” throughout. Also, in experiment [20], the Potency result was “inactive”.

Turning to `CC1(C)NC(=O)N(c2ccc([N+](=O)[O-])c(C(F)(F)F)c2)C1=O`, in experiment [1], the molecule was classed as inactive.

As for `NS(=O)(=O)c1cc(C(=O)O)c(NCc2ccco2)cc1Cl`, the Potency result in experiment [2], in experiment [3], in experiment [4], in experiment [5], in [6] and in experiment [7] was “inactive” in each case. Moreover, the Potency entry in [8], in experiment [9], in [10], in experiment [11], in experiment [12] and in experiment [13] was “inactive” each time. The Potency entry in experiment [14], in [15], in [16], in experiment [17], in [18] and in experiment [19] was “inactive” throughout. Besides, in experiment [20], the Potency result is “inactive”.

Consider `CC(=O)N1CCN(c2ccc(OC[C@H]3CO[C@](Cn4ccnc4)(c4ccc(Cl)cc4Cl)O3)cc2)CC1`, for which, in [1], the molecule was classed as inactive.

Turning to `CNC[C@H](O)c1ccc(O)c(O)c1`, the outcome in experiment [1] was inactive.

Regarding `Cc1cccc(C#Cc2ccccc2)n1`, the molecule was called inactive in experiment [1].

In the case of `COC(=O)[C@H](Cc1ccccc1)NC(=O)[C@@H](N)CC(=O)O` (H-Asp-Phe-OMe), the Potency entry in experiment [2], in [3], in experiment [4], in experiment [5], in [6] and in [7] was “inactive” throughout. In addition, the Potency entry in [8], in experiment [9], in [10], in experiment [11], in experiment [12] and in experiment [13] was “inactive” each time. Moreover, the Potency result in experiment [14], in experiment [15], in [16], in experiment [17], in experiment [18] and in experiment [19] was “inactive” in each case. The Potency result in [20] was “inactive”.

Regarding `CC(C)c1ccc2c(c1)c(SC(C)(C)C)c(CC(C)(C)C(=O)O)n2Cc1ccc(Cl)cc1`, the outcome in [1] was inactive.

In the case of `NC(=NCc1ccccc1)NC(=O)c1nc(Cl)c(N)nc1N`, the call in experiment [1] was inactive.

Consider `CN(C)c1ccc2nc3ccc(=[N+](C)C)cc-3sc2c1`, for which the Potency was 7.94 µM (active) in experiment [2]; 3.98 µM (active) in experiment [3]; 6.31 µM (active) in experiment [4]; 3.16 µM (active) in [5]; 7.94 µM (active) in experiment [6]; 3.98 µM (active) in experiment [7]. Also, the Potency in experiment [8] is 3.98 µM (active); in experiment [9] it was 3.16 µM (active); in [10] it was 5.01 µM (active); in experiment [11], 7.94 µM (active); in [12], 3.16 µM (active); in [13], 6.31 µM (active). Besides, the Potency is 6.31 µM (active) in [14]; 3.98 µM (active) in experiment [15]; 3.98 µM (active) in [16]; 7.94 µM (active) in [17]; 7.94 µM (active) in experiment [18]; 6.31 µM (active) in experiment [19]. Moreover, the Potency in [20] was 6.31 µM (active).

For the molecule `COc1c2occc2cc2ccc(=O)oc12`, the Potency result in [2], in experiment [3], in [4], in [5], in [6] and in experiment [7] was “inactive” in each case. Further, the Potency result in [8], in experiment [9], in experiment [10], in experiment [11], in experiment [12] and in [13] was “inactive” throughout. The Potency result in [14], in experiment [15], in [16], in experiment [17], in experiment [18] and in experiment [19] was “inactive” in each case. In addition, the Potency entry in [20] was “inactive”.
